Among the data in PubChem BioAssay are inhibition values, retold here.

Each structure is given as a SMILES string. A number with no mark means an inactive call. The source made the active and inactive calls. Unless noted, no stated cut-off is given here; in the data, active means inhibition above about 33%; inactive means the rest.

Test [1] can be described thus: StAR promoter reporter inhibitors, counter-screen for LRH-1 inverse agonist project, cell-based, luminescence, high throughput (AID 651611; in the data active means inhibition above about 28%). The following applies: StAR promoter luciferase reporter counterscreen, at 3.6 µM, stronger effect = higher value. A general note: A counterscreen serves to expose hits that act by an unwanted route or on another target.
In test [2] the target is Nuclear receptor subfamily 5 group A member 2 (Homo sapiens) (UniProt O00482). The test is described as follows: LRH-1 (NR5A2) inverse agonists, retest, confirmation, cell-based, luminescence (AID 651613; in the data active means inhibition above about 42%;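 further: HEK293T cells co-transfected with LRH-1 and StAR promoter luciferase reporter; 0% = vehicle wells and 100% = parental cells lacking receptor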). To be noted: cell-based LRH-1 luciferase reporter, inverse agonism; at 3.6 µM; stronger effect = higher value. (In general: In a reporter assay the amount or activity of a reporter protein is the signal.)

Test [3] has as its target Steroidogenic factor 1 (Homo sapiens) (UniProt Q13285). Description: SF1 (NR5A1) inverse agonists, counter-screen for LRH-1 inverse agonist project, cell-based, luminescence, high throughput (AID 651614; in the data active means inhibition above about 44%;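 further: cells cotransfected with StAR promoter reporter and SF1 expression vector; 0% = vehicle on cells with receptor and 100% = vehicle on cells lacking receptor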). The following applies: cell-based SF1 luciferase reporter, at 3.6 µM, stronger effect = higher value.
Test [4] can be described thus: VP16 transactivation reporter inhibitors, counter-screen for LRH-1 inverse agonist project, cell-based, luminescence, high throughput (AID 651615). The following applies: Gal4-VP16 luciferase reporter cells, at 3.6 µM, stronger effect = higher value.

Sequence of Steroidogenic factor 1 (Homo sapiens) (Q13285 whole entry, looked up, the tested form may be a part): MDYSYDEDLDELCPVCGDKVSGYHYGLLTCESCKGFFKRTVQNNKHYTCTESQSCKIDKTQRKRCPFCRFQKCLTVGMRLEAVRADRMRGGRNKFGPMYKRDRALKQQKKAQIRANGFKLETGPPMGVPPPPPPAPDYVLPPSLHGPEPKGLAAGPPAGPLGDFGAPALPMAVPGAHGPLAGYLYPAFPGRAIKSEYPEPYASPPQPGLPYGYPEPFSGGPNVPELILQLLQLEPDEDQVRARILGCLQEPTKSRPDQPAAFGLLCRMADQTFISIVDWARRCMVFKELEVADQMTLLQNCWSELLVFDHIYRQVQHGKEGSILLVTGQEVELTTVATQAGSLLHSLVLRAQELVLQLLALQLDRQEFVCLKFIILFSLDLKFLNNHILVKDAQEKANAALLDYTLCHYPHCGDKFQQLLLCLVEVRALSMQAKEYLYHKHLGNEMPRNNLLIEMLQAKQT
Sequence of Nuclear receptor subfamily 5 group A member 2 (Homo sapiens) (O00482 whole entry, looked up): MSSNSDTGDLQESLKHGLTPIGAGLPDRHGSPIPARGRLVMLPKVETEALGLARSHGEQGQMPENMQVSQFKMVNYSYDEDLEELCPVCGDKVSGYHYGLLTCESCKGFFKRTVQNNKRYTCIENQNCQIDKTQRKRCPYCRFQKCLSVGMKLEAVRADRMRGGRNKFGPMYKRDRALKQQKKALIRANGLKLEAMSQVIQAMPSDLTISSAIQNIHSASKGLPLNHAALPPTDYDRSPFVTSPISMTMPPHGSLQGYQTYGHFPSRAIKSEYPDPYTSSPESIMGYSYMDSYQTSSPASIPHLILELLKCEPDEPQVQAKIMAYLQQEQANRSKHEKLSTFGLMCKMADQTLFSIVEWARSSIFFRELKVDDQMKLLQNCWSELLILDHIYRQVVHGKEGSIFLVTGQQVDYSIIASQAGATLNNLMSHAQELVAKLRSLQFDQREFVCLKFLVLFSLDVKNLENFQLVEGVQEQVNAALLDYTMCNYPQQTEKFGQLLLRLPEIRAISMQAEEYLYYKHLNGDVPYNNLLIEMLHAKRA

As usually defined, the inhibition is the relative decrease from the control value, in per cent. `CC(Nc1ncnc2sccc12)c1ccccc1` (stereo unspecified): the inhibition in test [1] was 25.8%; in test [2], 64.5% (active); in test [3], 64.9% (active); in test [4] it was 57.7% (active).
For `COc1ccc(OC)c(NC(=O)c2ccccc2NC(=O)c2ccco2)c1`, in that order: 12.6%, 45.3% (active), 47.3% (active) and -1.48%.
As for `NC1=CC(=O)C(=O)c2ccccc21`, the inhibition was 29.2% (active) in test [1], 54.9% (active) in test [2], 47% (active) in test [3] and -6.09% in test [4].
On to `CCCCOCCCNc1ncnc2c1[nH]c1ccccc12`, for which the inhibition in test [1] was 13.1%; in test [2], 50% (active); in test [3] it was 53.6% (active); in test [4], 42.3% (active).
`O=C(Nc1nc2ccc(F)cc2s1)c1ccc([N+](=O)[O-])o1`: the inhibition was -101% in test [1], 0.34% in test [2], 10% in test [3] and -93.2% in test [4].
As for `Cc1cc(C)c2c(=O)[nH]c(SCC(=O)Nc3ccc(Br)cc3)nc2n1`, the inhibition in test [1] was 9.16%; in test [2], 47.8% (active); in test [3] it was 30.6%; in test [4], -6.94%.
For the compound `COc1ccc(NS(=O)(=O)c2ccc(OCC(=O)N3CCOCC3)cc2)cc1Cl`, the inhibition in test [1] was -8.5%; in test [2] it was 35.7%; in test [3] it was 34.3%; in test [4] it was 6.15%.
In the same order, the values of `O=c1c2ccccc2c(C=Nc2ccccc2O)c(O)n1-c1nccs1` are 5.33%, 46.1% (active), 35.1% and -7.97%.
In the case of `COc1ccc(NC(=O)COC(=O)Cc2c[nH]c3ccccc23)cc1Cl`, the inhibition was 18.2% in test [1], 40.9% in test [2], 42.5% in test [3] and -6.87% in test [4].
For the compound `COc1ccc(OC)c(NS(=O)(=O)c2ccc(SC)cc2)c1`, the inhibition in test [1] is 37.9% (active); in test [2], 55% (active); in test [3], 54.2% (active); in test [4], 14.8%.
In the same order, the values of `COc1ccc(NC(=O)CSc2ncnc3c2cnn3Cc2ccccc2)cc1` are 16.1%, 49.6% (active), 62.2% (active) and 2.38%.
Consider `COCC(C)n1c(-c2ccc3c(c2)NC(=O)CO3)csc1=Nc1ccc(OC(F)F)cc1` (stereo unspecified), for which the inhibition is 10.3% in test [1], 79.3% (active) in test [2], 69.3% (active) in test [3] and 34.4% (active) in test [4].
In the same order, the values of `CN(C)S(=O)(=O)c1ccc(C(=O)NCc2ccc3[nH]c4c(c3c2)CCCC4)cc1` are 24.6%, 39.3%, 54.4% (active) and -9.28%.
In the same order, the values of `CC(C(=O)OCC(=O)Nc1ccc2c(c1)OCO2)N1C(=O)c2ccccc2C1=O` (stereo unspecified) are -2.26%, 49.2% (active), 48.2% (active) and -12.4%.
Turning to `O=C(NCCCc1ccccc1)c1cc([N+](=O)[O-])ccc1Cl`, the inhibition was 23.3% in test [1], 71% (active) in test [2], 67.5% (active) in test [3] and -15.8% in test [4].
As to `O=C(C(Cl)c1ccccc1)N1CCOCC1` (stereo unspecified), the inhibition in test [1] was 5.9%; in test [2] it was 56.5% (active); in test [3], 54.5% (active); in test [4] it was -10.2%.
`CCOc1ccc(CCNC(=O)COC(=O)c2cc(S(=O)(=O)N3CCOCC3)ccc2F)cc1OCC`: the inhibition in test [1] was 5.25%; in test [2], 53.2% (active); in test [3], 57.1% (active); in test [4], -4.44%.
In the same order, the values of `COC(=O)c1ccc(NC(=O)CN2CCC(NC(=O)c3ccccc3F)CC2)cc1` are 23.6%, 52.3% (active), 44.1% (active) and -4.8%.
For `O=C(Sc1cccc2cccnc12)c1ccccc1Br`, the inhibition in test [1] is 86.8% (active); in test [2] it was 92.1% (active); in test [3], 85.5% (active); in test [4], 88% (active).
Consider `COc1cccc2sc(N3CCN(C(=O)c4ccc([N+](=O)[O-])o4)CC3)nc12`, for which the inhibition was 25.2% in test [1], 69.2% (active) in test [2], 70.4% (active) in test [3] and -23.4% in test [4].
For `O=C(Nc1ccc([N+](=O)[O-])cc1)c1cccc([N+](=O)[O-])c1`, in that order: 8.52%, 65.6% (active), 64.5% (active) and -15.3%.
In the same order, the values of `COc1ccc(CCNC(=O)COC(=O)C2CC2C)cc1` (stereo unspecified) are 3.36%, 47.1% (active), 48.6% (active) and 2.63%.
On to `Cc1ccc(NC(=O)COC(=O)C(NS(=O)(=O)c2ccc(Cl)cc2)C(C)O)c(Br)c1` (stereo unspecified), for which the inhibition in test [1] is 3.18%; in test [2], 55.3% (active); in test [3], 57.6% (active); in test [4], -12.9%.
In the same order, the values of `CCN1C(=O)c2cccc3c(NC(=O)c4cccc(N5C(=O)CCC5=O)c4)ccc1c23` are 21.9%, 51.3% (active), 50.1% (active) and -48.1%.
`CCCCOc1ccc(Br)cc1CSC(=N)N`: the inhibition is 16.4% in test [1], 103% (active) in test [2], 62.3% (active) in test [3] and 83.2% (active) in test [4].
For the compound `O=C(Nc1ccc(F)cc1)c1oc2ccccc2c1NC(=O)C1CC1`, the inhibition in test [1] was 24.4%; in test [2], 50.9% (active); in test [3] it was 62.2% (active); in test [4], 3.97%.
For `CCN1C(=O)c2cccc3c(S(=O)(=O)Nc4ccccc4O)ccc1c23`, in that order: 38.4% (active), 34.1%, 36.2% and -88.6%.
In the same order, the values of `C/C(=N\Nc1cc(C(F)(F)F)ccc1Cl)c1ccncc1` are 2.53%, 40%, 47.6% (active) and 3.73%.
For the compound `Cc1ccc(-n2nnnc2-c2ccccc2Br)cc1`, the inhibition is 7.41% in test [1], 57.2% (active) in test [2], 52% (active) in test [3] and 4.92% in test [4].
In the case of `Nc1ccc(Nc2ccncc2[N+](=O)[O-])cc1`, the inhibition in test [1] was 2.61%; in test [2] it was 65.6% (active); in test [3] it was 61.9% (active); in test [4] it was 15.7%.
Take `COc1ccc(/C=C/C(=O)c2cc(F)ccc2OC(=O)c2ccccc2C)cc1OC`: the inhibition is 52.9% (active) in test [1], 41.1% in test [2], 44.9% (active) in test [3] and 40.4% (active) in test [4].
As to `CC(NC(=O)c1ccco1)C(c1cccs1)N1CCN(c2ccccc2F)CC1` (stereo unspecified), the inhibition in test [1] was 3.57%; in test [2], 49.3% (active); in test [3], 42.6%; in test [4], 13%.
Consider `Cc1no[n+]([O-])c1COc1ccccc1/C=N/n1nnnc1N`, for which the inhibition in test [1] is 7.3%; in test [2], 48.8% (active); in test [3], 43% (active); in test [4] it was -13.9%.
In the same order, the values of `O=C(Nc1nnc(C2=COCCO2)o1)c1ccc([N+](=O)[O-])s1` are 18.6%, 49.4% (active), 40.3% and -6.2%.
Consider `CSc1ccc(COC(=O)c2cc([N+](=O)[O-])ccc2N2CCOCC2)cc1`, for which the inhibition in test [1] was 61.7% (active); in test [2], 57.5% (active); in test [3], 65.8% (active); in test [4], 36.6% (active).
With `O=C(CSc1nc2ccccc2c(=O)n1-c1ccc(Cl)c(Cl)c1)Nc1ccc2c(c1)CCC2`, the inhibition in test [1] is -1.82%; in test [2] it was 49.9% (active); in test [3] it was 37.8%; in test [4], -40.9%.
As for `S=C(NCc1ccccc1)Nc1ccncc1`, the inhibition was 9.38% in test [1], 37% in test [2], 47.3% (active) in test [3] and 13.1% in test [4].
`Cc1cc(C)n(-c2nc(Nc3ccccc3C(F)(F)F)nc(-n3nc(C)cc3C)n2)n1`: the inhibition in test [1] was 20.8%; in test [2], 21.6%; in test [3] it was 24.5%; in test [4], -0.49%.
As for `O=[N+]([O-])c1ccc(Sc2nnnn2-c2ccccc2)c(Cl)c1`, the inhibition in test [1] was 5.41%; in test [2], 25.6%; in test [3] it was 37.7%; in test [4], -13%.
In the case of `COc1ccc(/C=C2/C(=O)OCc3cc(OC)c(OC)cc32)cc1`, the inhibition was 36.9% (active) in test [1], 56.4% (active) in test [2], 57.9% (active) in test [3] and 23.4% in test [4].
Consider `O=C(COc1ccc2c(-c3ccccc3)cc(=O)oc2c1)NCCCn1ccnc1`, for which the inhibition in test [1] was 9.33%; in test [2] it was 36.4%; in test [3], 39%; in test [4], -19.5%.
Take `COc1cc(OC)cc(C(=O)N[C@H](C(=O)OCC(=O)Nc2ccc3c(c2)OCO3)C(C)C)c1`: the inhibition in test [1] is 14.4%; in test [2], 48.1% (active); in test [3], 45.9% (active); in test [4], -4.48%.
As to `CCOC(=O)c1ccc(Nc2nc(-c3cccnc3)nc3ccccc23)cc1`, the inhibition in test [1] was 44.5% (active); in test [2], 49.6% (active); in test [3], 41.1%; in test [4], 11.4%.
Regarding `COCCSc1ccccc1C(=O)NCc1ccc2c(c1)OCO2`, the inhibition in test [1] is 6.49%; in test [2] it was 39.5%; in test [3] it was 48.9% (active); in test [4], 2.27%.
For `c1ccc2c(c1)CC1(CCCC1)n1nnnc1-2`, in that order: 5.24%, 52.2% (active), 42.5% and -5.69%.
Turning to `CCN1C(=O)c2cccc3c(NC(=O)c4ccc(S(=O)(=O)N5CCOCC5)cc4)ccc1c23`, the inhibition in test [1] was 40.3% (active); in test [2], 62% (active); in test [3], 62.7% (active); in test [4], -60.9%.
In the case of `CCOc1ccc(NC(=O)CSc2nncc(=O)[nH]2)cc1`, the inhibition in test [1] is 8.36%; in test [2], 63% (active); in test [3], 57.7% (active); in test [4], -11.2%.
Take `CCOc1ccc(NC(=O)CSc2nccn(-c3ccc4c(c3)OCCO4)c2=O)cc1`: the inhibition in test [1] was -5.61%; in test [2], 55% (active); in test [3] it was 60.7% (active); in test [4], -10.1%.
Take `Nc1ccc(Br)c2cccnc12`: the inhibition is 3.69% in test [1], 26.2% in test [2], 24.8% in test [3] and -9.28% in test [4].
For `O=C(c1ccc(Cl)cc1)N1CCCCC(Cl)C1=O` (stereo unspecified), in that order: 20.5%, 56.1% (active), 57.2% (active) and 1.69%.
In the case of `CCc1ccc(N2C=C(C(=O)OC)C(c3ccc(OC)cc3)C(C#N)=C2N)cc1` (stereo unspecified), the inhibition is 48.9% (active) in test [1], 25.1% in test [2], 45.3% (active) in test [3] and 24.5% in test [4].
`COc1ccccc1-n1c(SCC(=O)Nc2ccc(F)cc2)nc2c(c1=O)SCC2`: the inhibition in test [1] was 10.4%; in test [2] it was 54.9% (active); in test [3], 55.9% (active); in test [4] it was -9%.
Take `CC(=O)Nc1ccc(-c2c(C)cc3oc(=O)cc(-c4ccccc4)c3c2C)cc1`: the inhibition in test [1] is 15.9%; in test [2], 57.9% (active); in test [3], 58.9% (active); in test [4], -2.96%.
Take `COc1cc(OC)cc(-c2oc3cccnc3c2C#CCCO)c1`: the inhibition in test [1] is 2.16%; in test [2] it was 60.8% (active); in test [3] it was 54.2% (active); in test [4], -0.7%.
